According to PubChem BioAssay:
The source made the active and inactive calls.

How the values were obtained:
[1] = binders of probe aFSTL3 on microarray, primary screen, stem cell growth factor project, biochemical, small-molecule microarray, fluorescence 635/667 (AID 1064); details: higher = more signal;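 also: measures binding of the biotinylated anti-FSTL3 antibody to printed compounds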
[2] = binders from COS7 lysate, DM2A8 probe, primary screen, torsin A project, cell lysate, small-molecule microarray, fluorescence 635/667 (AID 1065); details: higher = more signal, COS7 lysate expressing mutant human TOR1A
[3] = binders of probe aFGF2 on microarray, primary screen, stem cell growth factor project, biochemical, small-molecule microarray, fluorescence 635/667 (AID 1067); details: higher = more signal;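 also: measures binding of biotinylated aFGF2 protein to printed compounds on slides; z-score merges feature fluorescence and signal-to-noise across triplicate slides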
[4] = binders of probe aFGF10 on microarray, primary screen, stem cell growth factor project, biochemical, small-molecule microarray, fluorescence 635/667 (AID 1071); details: higher = more signal;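 also: score merges 667 nm spot intensity and signal to noise from triplicate slides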
[5] = target: Neurogenic locus notch homolog protein 2 (Homo sapiens) (UniProt Q04721); assay: Notch2 binders on small-molecule microarrays, primary screen, biochemical, small-molecule microarray, 635 nm fluorescence, stem cell growth factors (AID 1073); details: Notch2 binding, higher = more signal
[6] = target: Pro-neuregulin-1, membrane-bound isoform (Homo sapiens) (UniProt Q02297); assay: NRG1 binders on small-molecule microarrays, primary screen, psychiatric disease protein project, biochemical, small-molecule microarray, fluorescence 635/667 (AID 1075); details: NRG1 binding, 635 nm fluorescence, higher = more signal;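 also: score combines 667 nm spot fluorescence with signal to noise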
[7] = test system: Neuregulin-1 EGF-like domain; assay: binders of neuregulin-1 EGF-like domain, primary screen, biochemical, small-molecule microarray, 635 nm fluorescence (AID 1081); details: small-molecule microarray binding, higher = more signal;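 also: binding of the protein to compounds printed on small-molecule microarray slides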
[8] = FRG1 promoter luciferase signal modulators, primary screen, FRG1 inhibition for FSHD, cell-based, C2C12 myotubes, firefly/Renilla luciferase, luminescence (AID 1084); details: higher = more signal, called active from +8 up or from −8 down
[9] = binders of probe aFST on microarray, primary screen, stem cell growth factor project, biochemical, small-molecule microarray, fluorescence 635/667 (AID 1086); details: higher = more signal;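 also: score merges 667 nm fluorescence with signal-to-noise of each printed compound spot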
[10] = binders of probe aHhip on microarray, primary screen, stem cell growth factor project, biochemical, small-molecule microarray, fluorescence 635/667 (AID 1087); details: higher = more signal;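 also: score merges spot fluorescence at 667nm with spot signal to noise ratio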
[11] = test system: PRMT1 (protein arginine N-methyltransferase 1); assay: PRMT1 binders on small-molecule microarrays, primary screen, biochemical, small-molecule microarray, 635 nm fluorescence (AID 1088); details: small-molecule microarray binding, higher = more signal;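 also: binding of Prmt1 protein to compounds spotted on small-molecule microarray slides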
[12] = yeast growth modulation, basal conditions, primary screen, YJM789 clinical isolate, OD600, 24 h (AID 1089);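 also: growth of clinical yeast isolate S. cerevisiae YJM 789 seeded 1000 cells per well; test concentration not given here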; details: S. cerevisiae YJM789 growth, higher = more signal, called active from +8 up or from −8 down
[13] = fission yeast growth modulation, primary screen, strain 972, OD600, 24 h, no modulator (AID 1090);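 also: basal condition with compound alone and no growth modifier present; test concentration not given here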; details: S. pombe 972 growth, higher = more signal, called active from +8 up or from −8 down
[14] = S. cerevisiae growth modulation with rapamycin, primary screen, strain BY4716, OD600, 96 h (AID 1091); details: higher = more signal, called active from +8 up or from −8 down; also: test concentration not given here
[15] = target: Torsin-1A-interacting protein 2 (Homo sapiens) (UniProt Q8NFQ8); assay: LULL1 binders on small-molecule microarray, primary screen, cell lysate, human LULL1 lysate, 635/667 nm fluorescence (AID 1092); details: hLULL1 lysate binding, 635 nm fluorescence, higher = more signal;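 also: probe is lysate of COS7 cells overexpressing human LULL1; score merges per-feature 667 nm fluorescence with signal-to-noise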
[16] = E. coli growth modulation, two-sided OD650, primary screen, E. coli filamentation project, strain DRC41, 24 h (AID 1093); details: OD650, 24 h, higher = more signal, called active from +8 up or from −8 down;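 also: MC1000 strain lacking acrAB efflux and sulA so SOS filamentation is blocked; test concentration not given here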
[17] = small-molecule microarray binders of probe aLefty2, primary screen, biochemical, biotinylated probe, 635/667 nm fluorescence (AID 1094); details: higher = more signal;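 also: score merges spot fluorescence near 667 nm with spot signal-to-noise ratio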
[18] = test system: Noggin (protein binding on small-molecule microarray); assay: Noggin binders on small-molecule microarray, primary screen, biochemical, 635/667 nm fluorescence (AID 1095); details: 635 nm fluorescence, higher = more signal;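 also: score merges 667 nm feature fluorescence with signal to noise over triplicate slides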
[19] = target: Neurogenic locus notch homolog protein 3 (Homo sapiens) (UniProt Q9UM47); assay: NOTCH3 binders on small-molecule microarray, primary screen, biochemical, 635/667 nm fluorescence (AID 1096); details: NOTCH3 binding, 635 nm fluorescence, higher = more signal
[20] = small-molecule microarray binders of probe aEGFR, primary screen, biochemical, biotinylated probe, 635/667 nm fluorescence (AID 1097); details: higher = more signal;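 also: probe is a biotinylated anti-EGFR antibody binding compounds printed on slides; score combines fluorescence near 667 nm and signal to noise of each spot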

Torsin-1A-interacting protein 2 (Homo sapiens), sequence (Q8NFQ8 whole entry, looked up): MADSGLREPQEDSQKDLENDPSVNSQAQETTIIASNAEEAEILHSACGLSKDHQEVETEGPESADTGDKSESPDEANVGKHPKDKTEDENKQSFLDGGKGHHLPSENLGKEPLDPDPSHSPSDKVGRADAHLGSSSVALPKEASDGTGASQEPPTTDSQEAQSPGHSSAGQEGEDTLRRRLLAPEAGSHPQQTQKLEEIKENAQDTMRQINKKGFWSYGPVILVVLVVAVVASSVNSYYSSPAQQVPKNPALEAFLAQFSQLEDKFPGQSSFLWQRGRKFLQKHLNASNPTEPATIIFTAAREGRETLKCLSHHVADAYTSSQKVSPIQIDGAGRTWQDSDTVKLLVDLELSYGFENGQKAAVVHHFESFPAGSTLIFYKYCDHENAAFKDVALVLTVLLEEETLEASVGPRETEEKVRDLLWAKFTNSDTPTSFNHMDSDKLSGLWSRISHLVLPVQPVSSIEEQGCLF
Neurogenic locus notch homolog protein 3 (Homo sapiens), sequence (Q9UM47 whole entry, looked up): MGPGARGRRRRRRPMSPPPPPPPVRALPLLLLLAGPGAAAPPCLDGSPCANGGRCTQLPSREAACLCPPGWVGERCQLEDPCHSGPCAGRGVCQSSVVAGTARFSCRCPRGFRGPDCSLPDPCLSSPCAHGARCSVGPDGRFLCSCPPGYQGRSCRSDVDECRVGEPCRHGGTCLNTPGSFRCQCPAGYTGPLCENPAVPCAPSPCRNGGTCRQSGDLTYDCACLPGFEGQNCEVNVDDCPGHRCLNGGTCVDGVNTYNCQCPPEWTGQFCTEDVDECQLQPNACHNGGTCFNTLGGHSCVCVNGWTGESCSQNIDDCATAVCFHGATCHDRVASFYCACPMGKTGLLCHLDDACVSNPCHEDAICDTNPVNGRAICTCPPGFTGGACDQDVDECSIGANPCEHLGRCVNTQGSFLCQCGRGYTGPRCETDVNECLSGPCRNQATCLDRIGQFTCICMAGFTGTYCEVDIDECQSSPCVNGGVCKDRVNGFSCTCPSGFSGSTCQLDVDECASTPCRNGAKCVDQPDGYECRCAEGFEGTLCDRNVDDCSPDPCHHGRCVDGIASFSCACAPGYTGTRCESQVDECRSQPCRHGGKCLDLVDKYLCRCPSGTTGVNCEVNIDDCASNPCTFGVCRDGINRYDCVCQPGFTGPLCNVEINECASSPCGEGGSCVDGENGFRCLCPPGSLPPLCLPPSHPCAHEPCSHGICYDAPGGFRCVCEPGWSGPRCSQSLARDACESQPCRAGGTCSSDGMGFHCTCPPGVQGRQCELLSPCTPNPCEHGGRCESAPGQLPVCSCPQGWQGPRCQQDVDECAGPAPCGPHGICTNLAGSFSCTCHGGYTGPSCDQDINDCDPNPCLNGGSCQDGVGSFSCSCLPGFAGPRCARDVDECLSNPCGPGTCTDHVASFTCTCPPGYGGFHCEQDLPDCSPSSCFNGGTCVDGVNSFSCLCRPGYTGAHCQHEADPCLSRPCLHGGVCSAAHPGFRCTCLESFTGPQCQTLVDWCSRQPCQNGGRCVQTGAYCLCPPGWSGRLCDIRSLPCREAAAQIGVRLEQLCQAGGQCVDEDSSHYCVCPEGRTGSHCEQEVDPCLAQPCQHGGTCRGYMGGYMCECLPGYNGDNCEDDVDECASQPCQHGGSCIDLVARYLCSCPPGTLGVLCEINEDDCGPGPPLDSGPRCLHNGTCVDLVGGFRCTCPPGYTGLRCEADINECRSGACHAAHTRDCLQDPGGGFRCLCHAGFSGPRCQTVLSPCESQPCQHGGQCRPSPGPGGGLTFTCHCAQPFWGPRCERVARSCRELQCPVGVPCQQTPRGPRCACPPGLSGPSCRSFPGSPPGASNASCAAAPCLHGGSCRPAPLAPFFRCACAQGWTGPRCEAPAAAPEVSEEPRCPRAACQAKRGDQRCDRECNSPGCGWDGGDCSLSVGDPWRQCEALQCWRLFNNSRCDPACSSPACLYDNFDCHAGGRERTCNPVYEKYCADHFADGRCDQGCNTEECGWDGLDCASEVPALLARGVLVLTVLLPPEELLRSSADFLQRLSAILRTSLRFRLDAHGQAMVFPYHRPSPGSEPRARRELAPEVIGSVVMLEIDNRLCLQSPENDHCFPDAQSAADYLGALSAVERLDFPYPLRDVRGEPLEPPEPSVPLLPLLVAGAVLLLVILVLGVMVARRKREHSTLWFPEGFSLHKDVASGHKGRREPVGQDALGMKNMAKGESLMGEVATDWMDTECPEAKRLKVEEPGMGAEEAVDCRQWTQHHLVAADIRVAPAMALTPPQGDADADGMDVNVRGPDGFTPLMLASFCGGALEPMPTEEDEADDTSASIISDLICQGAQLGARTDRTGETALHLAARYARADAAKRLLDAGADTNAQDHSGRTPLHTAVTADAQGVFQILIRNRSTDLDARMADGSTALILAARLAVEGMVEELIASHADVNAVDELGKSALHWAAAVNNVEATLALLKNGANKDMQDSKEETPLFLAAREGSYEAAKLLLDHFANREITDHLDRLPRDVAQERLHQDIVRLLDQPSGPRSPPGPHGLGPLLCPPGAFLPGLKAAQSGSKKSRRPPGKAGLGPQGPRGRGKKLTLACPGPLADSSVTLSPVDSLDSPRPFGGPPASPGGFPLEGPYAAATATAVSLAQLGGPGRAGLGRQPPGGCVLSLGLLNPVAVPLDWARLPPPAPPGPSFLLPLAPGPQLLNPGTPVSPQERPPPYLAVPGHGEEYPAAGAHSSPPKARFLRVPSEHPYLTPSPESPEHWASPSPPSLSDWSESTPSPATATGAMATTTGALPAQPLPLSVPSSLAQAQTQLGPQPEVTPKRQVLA
Pro-neuregulin-1, membrane-bound isoform (Homo sapiens), sequence (Q02297 whole entry, looked up, the tested form may be a part, canonical isoform): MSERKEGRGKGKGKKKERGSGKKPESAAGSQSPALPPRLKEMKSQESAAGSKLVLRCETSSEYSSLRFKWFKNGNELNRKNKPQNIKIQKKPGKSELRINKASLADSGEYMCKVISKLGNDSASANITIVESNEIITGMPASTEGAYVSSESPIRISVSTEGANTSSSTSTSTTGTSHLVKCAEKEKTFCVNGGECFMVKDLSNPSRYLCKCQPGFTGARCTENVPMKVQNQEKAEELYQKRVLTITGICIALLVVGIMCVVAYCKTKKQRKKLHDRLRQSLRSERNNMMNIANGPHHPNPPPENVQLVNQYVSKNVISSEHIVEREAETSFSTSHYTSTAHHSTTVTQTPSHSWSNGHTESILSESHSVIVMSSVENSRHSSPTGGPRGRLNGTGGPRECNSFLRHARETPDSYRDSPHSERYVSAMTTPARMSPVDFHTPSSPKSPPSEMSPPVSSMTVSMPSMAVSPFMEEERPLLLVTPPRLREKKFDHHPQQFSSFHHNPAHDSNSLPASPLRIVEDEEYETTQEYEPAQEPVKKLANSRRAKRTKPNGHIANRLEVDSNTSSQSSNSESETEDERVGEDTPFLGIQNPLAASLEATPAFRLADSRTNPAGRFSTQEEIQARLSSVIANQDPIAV

Structure (SMILES)	composite z-score [1]	composite z-score [2]	composite z-score [3]	composite z-score [4]	composite z-score [5]	composite z-score [6]	composite z-score [7]	z-score [8]	composite z-score [9]	composite z-score [10]	composite z-score [11]	z-score [12]	z-score [13]	z-score [14]	composite z-score [15]	z-score [16]	composite z-score [17]	composite z-score [18]	composite z-score [19]	composite z-score [20]
CN1CCC(CCCO)=CC1C1CC1 (stereo not given)	-0.389	1.39	-0.199	-0.856	-1.13	-0.345	0.743	-0.901 (inactive)	-0.287	-0.251	0.608	-0.477 (inactive)	-0.851 (inactive)	-0.761 (inactive)	-0.463	1.08 (inactive)	-0.308	0.724	0.0618	-0.104
COCCOC(=O)N1C(=O)[C@@]2(c3cc(C#CC4=CCCCC4)ccc31)[C@H](C(=O)NC[C@H](O)c1ccccc1)[C@H]1C(=O)O[C@H](c3ccccc3)[C@H](c3ccccc3)N1[C@@H]2c1ccc(OCCO)cc1	-0.409	0.782	-0.0566	0.478	1.26	1.12	1.26	0.916 (inactive)	0.575	-0.0645	1.54	2.15 (inactive)	1.44 (inactive)	4.41 (inactive)	2.41	-0.662 (inactive)	-0.003	1.85	1.13	-0.144
C=CCOC(=O)[C@@H]1[C@H]2C(=O)O[C@H](c3ccccc3)[C@H](c3ccccc3)N2[C@H](c2ccc(OCCOC(=O)[C@H]3C[C@H]4C(=O)N5CCC[C@H]5C(=O)N4[C@H]3c3ccc(O)cc3)cc2)[C@@]12C(=O)Nc1ccccc12	-0.536	0.774	-0.0169	0.691	0.742	0.968	1.3	-0.619 (inactive)	-0.0007	-0.0994	1.51	-0.0259 (inactive)	-0.766 (inactive)	2.42 (inactive)	1.44	2.52 (inactive)	0.239	0.684	0.695	0.0459
C=CCC(OC(C)=O)[C@@H]1[C@@H](N(Cc2cccc3ccccc23)C(=O)c2ccc(C)cc2)c2cc(OCCCO)ccc2N1C(=O)c1ccc(-c2ccccc2)cc1 (stereo not given in full)	0.115	0.529	-0.0753	0.255	-0.169	0.0808	-0.173	-2.1 (inactive)	0.159	-0.335	0.578	-2.24 (inactive)	0.167 (inactive)	-0.347 (inactive)	0.298	1.29 (inactive)	-0.11	0.314	0.387	-0.0967
Cc1ccc(S[C@]2(C(=O)NC(C)C)CC(=O)N(Cc3cc(C(F)(F)F)cc(C(F)(F)F)c3)[C@@H]2c2ccc(CO)cc2I)cc1	0.808	-0.666	-0.103	-0.345	-1.7	1.53	0.74	-0.321 (inactive)	-0.666	-0.0994	1.26	-0.698 (inactive)	-2.47 (inactive)	1.2 (inactive)	2.04	0.715 (inactive)	-0.0544	-0.147	-0.513	-0.317
NC(=O)[C@H]1[C@@H]2C(=O)O[C@@H](c3ccccc3)[C@@H](c3ccccc3)N2[C@@H](c2ccc(O)cc2)[C@]12C(=O)Nc1ccc(C#CCCO)cc12	0.545	-0.831	-0.12	-0.861	-0.982	-0.0709	1.12	-0.89 (inactive)	-0.605	-0.251	-0.484	-0.178 (inactive)	-0.196 (inactive)	-0.503 (inactive)	0.497	0.0528 (inactive)	-0.05	-1.02	-0.714	-0.112
Cc1ccc(S[C@]2(C(=O)O)CC(=O)N(Cc3ccccc3)[C@@H]2c2ccc(CO)cc2)cc1	0.58	0.131	-0.0853	-1.1	0.0203	-0.33	0.736	-0.579 (inactive)	0.262	-0.367	0.191	-0.179 (inactive)	-2.58 (inactive)	0.215 (inactive)	1.88	2.49 (inactive)	-0.0953	-0.674	-0.0738	-0.136
CCCN1C(=O)[C@@]2(CCS(=O)(=O)c3ccccc3)N=C(c3ccc(OCCCO)cc3)O[C@H]2c2ccccc21	0.309	0.437	0.0127	0.136	0.728	1.72	1.36	-3.15 (inactive)	0.328	0.0722	1.53	0.817 (inactive)	0.69 (inactive)	4.5 (inactive)	2.8	0.341 (inactive)	0.0686	1.03	1.09	-0.0118
COc1cc(Cc2cc3c(c(CCc4ccccc4)n2)[Si](C(C)C)(C(C)C)OC3)cc(OC)c1OC	-0.0934	-0.0736	-0.146	-0.108	-0.0899	-0.35	-0.233	0.311 (inactive)	0.337	-0.0672	0.735	0.238 (inactive)	-0.226 (inactive)	0.0563 (inactive)	-0.244	-1.02 (inactive)	-0.184	0.684	0.483	0.286
